# Pf Dd2 growth: qHTS Primary assay for Inhibitors of Plasmodium falciparum Dd2 growth in vitro; hit rate 4.3% among 120,000; Potency, µM (doses to about 28.9 µM), inactives show at the top dose activity, negative = inhibition, hits mostly inhibitors; P. falciparum Dd2 growth, SYBR Green, 72 h; active means well fitted inhibition curve with a large enough effect;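 further: plate controls were DMSO vehicle for no effect and reference drug for full effect; nearly all actives have a fitted effect of over 65% in size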
#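 Readout: SYBR Green fluorescence, 485 nm excitation, 535 nm emission, after ~16 h lysis at 37C. Before that, Dd2-infected red cells (2.5% hematocrit) grew 72 h with compound, 29 uM top final concentration.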
# * = called active by the depositor; i = inactive; [ ] = remark or other dose. The entries come from a sample that favours hits as a whole. Potency means the concentration at half of the fitted maximal effect.
SMILES,Pf Dd2 growth
COCCN1C(=O)CO[C@H]2CN(C3CCOCC3)C[C@H]21,20%[44.1 µM]
Cc1nc(-c2cccs2)cc([C@H]2CN3CC[C@H]2C[C@@H]3CNS(C)(=O)=O)n1,i
CNC(=O)N1C[C@@H](CN(C)C)[C@H](NS(=O)(=O)c2ccc(F)cc2F)C1,18%
CCc1cc(N2CCOCC(O)(CN3CCCC3)C2)nc(N2CCCC2)n1 (stereo not given),5.6µM*
O=C(NCc1cccc(F)c1)C1CCN(C(=O)c2ncn3c2COC(c2ccc(F)cc2)C3)CC1 (stereo not given),i
NCc1ccccc1Oc1ccc(F)c(Cl)c1,11µM*
CCCC(=O)N1Cc2ccccc2CC2(CCCCN2CC2CCOCC2)C1 (stereo not given),8.9µM*
CO[C@@H]1CCOC[C@H]1NS(=O)(=O)c1ccc(S(C)(=O)=O)cc1,-1%
O=C(CCC1N=C2c3ccccc3N=C(SCc3cccc(Cl)c3)N2C1=O)N1CCN(c2ccccc2)CC1 (stereo not given),11µM*
CN(C)C(=O)c1ccc(-c2ncc3c(n2)OCCN(CC2CC2)C3=O)cc1,i
COc1ccc(CCC(=O)NCc2cc3n(n2)CCN(C(=O)N(C)C)C3)cc1,-11%
O=C(C1CCCCC1)N1CC[C@H]2COC(=O)N2c2cc(F)ccc2C1,3%[44.1 µM]
COc1ccc(-c2cc(N3CCCN(C(=O)c4ccc(OC)cc4OC)CC3)n[nH]2)cc1,i
CCc1noc(-c2ccn3c(CNC(=O)C4CCCCC4)nnc3c2)n1,i
Cn1cc(-c2cn[nH]c2)c2nc(COc3ccccc3)cn2c1=O,i
COc1ccc(CN2Cc3[nH]cnc3C[C@H]2C(=O)NCc2ccc(C#N)cc2)c2ccccc12,-12%
COc1cccc(C(=O)N2C(C(=O)N3CCC(C(N)=O)CC3)COC23CCC(C)CC3)c1 (stereo not given),4%
CC1=C[C@@H](CN2CCC(O)CC2)[C@H](C(C)C)C[C@H]1Cc1nnc(-c2ccc(N(C)C)cc2)o1,3.5µM*
CCn1nccc1C(=O)N1CCC(c2noc(-c3cnccn3)n2)C1 (stereo not given),31%[5.79 µM]
CCn1ccc(C(=O)N2CCC(c3nnc(Cn4cncn4)n3C)CC2)n1,-27%
O=C1NC2(CCN(Cc3ccc(F)cc3)CC2)Oc2ccccc21,10µM*
COc1ccc(-c2cn3cc(C(=O)N4CCCC4)nc3c(=O)n2CC2CC2)c(F)c1,8.9µM*
C#C[C@H]1CN2CC[C@H]1C[C@@H]2CNS(=O)(=O)c1cccc(F)c1,8.9µM*
Cc1cccc(CN2C(=O)CN=C(c3ccccc3)c3ccccc32)c1,-14%
Cc1ccc(-c2cn3c(n2)CO[C@@H](CNCc2ccc(Cl)cc2)C3)cc1,i
SMILES,Pf Dd2 growth
O=C1CC(c2ccccc2)N(C(=O)C2CC2)CCCN(C(=O)c2ccc3ccccc3n2)CCN1 (stereo not given),-13%
CC(C)c1ccc(NC(=O)OC[C@H]2C[C@@H]3CCN2C[C@@H]3c2cc(C3CCCCC3)nn2C)cc1,-23%
CC(C)CCN1CC2(CCCN(S(=O)(=O)c3cnn(C)c3)C2)CCC1=O (stereo not given),-6%
O=C(NCCn1c(=O)c(=O)[nH]c2ccccc21)C1CC(=O)N(c2n[nH]c3ccccc23)C1 (stereo not given),i
CS(=O)(=O)c1ccc(CN2CCN3C(=O)N(Cc4ccccc4)C[C@H]3C2)cc1,-13%[44.1 µM]
COCc1nc(NCc2sc(COC)nc2C)cc(C2CC(N)C2)n1 (stereo not given),-16%
Cc1ccc(CN2CCC(Cc3nc(-c4cccnc4)n[nH]3)C2)cc1C (stereo not given),i
O=C(Nc1nccs1)c1ccc2c(c1)OCCN(c1ccccc1)C2,10µM*
CCCn1nccc1C(=O)N1CCCC(c2[nH]ncc2Cc2ccccc2)C1 (stereo not given),-9%
CCCOc1ccc(Nc2cc(C)nc(C)n2)cc1,0%
CCNC(=O)N1CCCOCCNC(=O)[C@@H]2CCC[C@@H]21,15%
COCC1CN(C(=O)c2ccc(OC)cc2OC)CC12CCOCC2 (stereo not given),15%
O=C1NC2(CCCN(Cc3ccccn3)C2)COc2ccccc21 (stereo not given),0.63µM*
COc1ccc(CN2Cc3[nH]cnc3C[C@H]2C(=O)NCc2ccc(Cl)cc2)c2ccccc12,i
c1ccc(-n2cc(CN3CCC(Oc4ccncc4)CC3)nn2)cc1,-22%
O=C(c1ccccc1)N1CCn2c(nnc2C2CCNCC2)C1,5%
O=C1[C@@H]2C[C@@H](CN2C(=O)C2CCOCC2)Oc2ccccc2N1Cc1ccccc1,9%[44.1 µM]
CN(Cc1cccn1C)CC1CC1,27%[44.1 µM]
COC(=O)CC1C(=O)NCCN1C(=O)c1ccccc1-c1ncc[nH]1 (stereo not given),-4%
CCOC(=O)c1cc(-c2ccccc2)n(-c2cccc(C(=O)Nc3cccc(C)c3)c2)c1C,11µM*
CCNC(=O)NC[C@H]1C[C@@H]2CCN1C[C@@H]2c1cc(-c2ccccc2)nc(C)n1,-9%[44.1 µM]
O=C(NC1CCN(c2cc(-c3ccc(F)cc3)[nH]n2)CC1)c1ccc2c(c1)OCO2,i
CCCNC(=O)N1CC(Oc2ccccc2-c2nc(CCOC)no2)C1,-16%
Cn1c([C@H]2CCN(C(=O)COc3ccccc3)C2)nc2ccccc21,-18%[44.1 µM]
Cc1cc(CN2CC(Oc3ccc(F)cc3F)C2)no1,5%[44.1 µM]
SMILES,Pf Dd2 growth
Cc1noc(C)c1Cn1cc2c3c(cccc31)[C@H](CC(C)C)N[C@H](C(=O)O)C2,i
O=C(O)CCC(=O)N1Cc2ccccc2CC2(CCCN(Cc3cccnc3)C2)C1 (stereo not given),8%
COc1ccc(/C=C/C(=O)Nc2nc3n(n2)C(c2ccccc2)C=C(c2ccccc2)N3)cc1 (stereo not given),7.9µM*
COc1cccc(C(=O)Nc2ccc3ncnc(N4CCCCC4)c3c2)c1,i
CN1CCN(C(=O)Cc2c[nH]c3ncc(-c4cccc(O)c4)cc23)CC1,-8%[44.1 µM]
Cc1cc(N2CCC(NCc3nc[nH]c3C)CC2)nc(-c2ccccc2O)n1,10µM*
CCn1ccc(C(=O)N2CCCC(c3nc(-c4ccccc4)no3)CCNC(=O)CC2)n1 (stereo not given),i
Cc1ccc(C2=NC3(CCN(C(=O)Cc4ccc(F)cc4)CC3)ON2)cc1,-13%
Cc1ccc(C(=O)N2CCC3(CC2)N=C(c2ccc(Cl)cc2)NO3)cc1F,-12%
Cc1cn2nc(C(=O)Nc3cccc(F)c3C)cc2c(N(C)Cc2ccccc2)n1,-3%
Cn1nccc1C(=O)N1CCC(c2noc(-c3ccccc3)n2)C1 (stereo not given),23%[5.79 µM]
CCN1C(=O)C2CC3(CCN(C(=O)c4ccc(OC)nc4)CC3)CN2C1=O (stereo not given),-21%
Cc1cc(C)cc(NC(=O)N2CCCC(Cn3c(C)nc4cccnc43)C2)c1 (stereo not given),-7%
COCCNC(=O)[C@H]1CN2CCC1C[C@@H]2Cn1cc(-c2cccc(N)c2)nn1 (stereo not given in full),-9%[44.1 µM]
Cc1nc(CNC(=O)c2cn(CCC3CCCCN3)nn2)cc(=O)[nH]1 (stereo not given),7%
CN(C)C(=O)c1cccnc1OC1CCN(S(=O)(=O)Cc2ccccc2Cl)C1 (stereo not given),0%
O=C1NCCCCCCN(C(=O)c2cnccn2)[C@H]2C[C@H](C(=O)N3CCc4ccccc4C3)C[C@@H]12,-3%
COc1ccc(CCNC(=O)c2ccc3[nH]c(C)c(C)c3c2)cc1OC,i
